The whole screen tested about 310,000 compounds, of which about 11,000 (3.5%) were called active. About 4% were inconclusive and are not listed. The sample holds actives, similar compounds and a random draw of the others, so the mix is not that of the screen. The call rests on the fitted dose curve; in most records, active means well fitted inhibition curve with a large enough effect; inconclusive means small, poorly fitted or top-dose-only effect, or another doubt; inactive means no such curve, though single readings can be large or run the other way.
Potency means the concentration at half of the fitted maximal effect.

For this assay, the target named is 4'-phosphopantetheinyl transferase ffp (Bacillus subtilis) (UniProt Q9F4F7). Briefly: qHTS Assay for Inhibitors of Bacillus subtilis Sfp phosphopantetheinyl transferase (PPTase).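 Further: the enzyme is Sfp with the accession as filed and its product quenches rhodamine fluorescence.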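 On largest response in the series, negative = inhibition: 0% = enzyme reaction without inhibitor and -100% = no enzyme wells.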 The note with it: Biochemical Sfp PPTase activity. An outline of the steps: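 Step 1, compound plus 15 nM Sfp-PPTase, 15 min, room temperature. Step 2, add rhodamine-CoA (5 uM) and BHQ-2-YbbR (12.5 uM). Step 3, read 525/598 nm fluorescence at 0 and 30 min.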
Take `COc1cc(C)cc(CN2CCC(Cc3ccccc3)CC2)c1O`: the largest response in the series, negative = inhibition is 15.6% (inactive).

As for `COc1ccccc1NC(=O)c1ccc(N2CC3CC(C2)c2cccc(=O)n2C3)c(NC(=O)c2cccnc2)c1` (stereo not given), the Potency is 31.6 µM (active). Regarding `N#Cc1ccsc1NC(=O)CN1CCCCC1`, the Potency was 89.1 µM (active). In the case of `Cc1nnnn1/C(=C\c1ccccc1)C(=O)OCC(=O)N1CC2(C)CC1CC(C)(C)C2` (stereo not given), the Potency was 50.1 µM (active). Turning to `CCc1nc(SCC(=O)NNC(=O)c2ccc(C)cc2)c2ccccc2n1`, the largest response in the series, negative = inhibition is 10% (inactive). Take `CCC(c1nnnn1Cc1ccco1)N(CCc1ccccc1)Cc1cc2cccc(C)c2[nH]c1=O` (stereo not given): the Potency is 25.1 µM (active).

As for `Cc1nc2sc(C(c3ccco3)N3CCOCC3)c(O)n2n1` (stereo not given), the largest response in the series, negative = inhibition was -2.77% (inactive). Regarding `CCOC(=O)CCc1c(C)c(C#N)c2[nH]c3ccccc3n2c1=O`, the largest response in the series, negative = inhibition is -12.3% (inactive). Regarding `N#Cc1c(N)sc2c1CCN(C(=O)OCc1ccccc1)C2`, the Potency is 20 µM (active).

With `COc1ccc(CCNC(=O)c2cnc(Cl)c(Cl)c2)cc1`, the largest response in the series, negative = inhibition is 9% (inactive).

As to `COc1ccc2c3c1OC1CC(O)C=C[C@@]31CCN(C)C2` (stereo not given in full), the largest response in the series, negative = inhibition was 17% (inactive).

As for `Cc1ccc(C(=O)N2CCC(n3nccc3NC(=O)Nc3cccc(F)c3)CC2)cn1`, the largest response in the series, negative = inhibition is 4.54% (inactive). Same read-out and setting: for `O=C(c1ccc(Cl)cc1)c1cnc(Nc2ccccc2)s1` the value was -3.35% (inactive); for `Cc1ccc(C2CC(=O)NC(SCC(=O)OCc3ccccc3)=C2C#N)o1` (stereo not given), -27.5% (inactive). Regarding `Cc1ccc(CNC(=O)C2(C(F)(F)F)C/C(=C\CCO)CCCO2)o1` (stereo not given), the Potency was 50.1 µM (active). Turning to `NS(=O)(=O)c1ccc(CCNC(=O)Nc2ccc(Cl)cc2)cc1`, the largest response in the series, negative = inhibition was 7.27% (inactive). Consider `COC(=O)c1c(-c2ccc(C)cc2)csc1N`, for which the Potency is 44.7 µM (active). In the case of `CCOc1ccccc1N1CCN(C(=S)Nc2ccc(S(N)(=O)=O)cc2)CC1`, the largest response in the series, negative = inhibition is -3.97% (inactive). For `COc1ccc(-n2c(-c3ccc(OC)c(OC)c3)n[nH]c2=S)cc1`, the largest response in the series, negative = inhibition was -14.3% (inactive). As to `COc1ccc(-c2oc3ncnc(NCCCO)c3c2-c2ccc(OC)cc2)cc1`, the largest response in the series, negative = inhibition was -12.6% (inactive). For the compound `COc1ccc(C(=O)COC(=O)Cn2cnc3c2c(=O)n(C)c(=O)n3C)c(OC)c1`, the largest response in the series, negative = inhibition is 2.93% (inactive). Turning to `COc1ccc2c(CC(=O)N3CCc4cc(OC)c(OC)cc4C3)coc2c1`, the largest response in the series, negative = inhibition is 1% (inactive).

Take `c1coc(-c2nc3nc4ccccc4n3nc2-c2ccco2)c1`: the Potency was 39.8 µM (active).

On to `Cc1ccnc(N2CCCC(C(=O)NC3CC3)C2)n1` (stereo not given), for which the largest response in the series, negative = inhibition is 12.1% (inactive). Same read-out and setting: for `COc1ccc(N2CCN(S(=O)(=O)CCNC(=O)C34CC5CC(CC(C5)C3)C4)CC2)cc1` the value was 2.52% (inactive); for `C=CCn1c(SCC(=O)Nc2nc3ccccc3s2)nnc1-c1ccccc1O`, -3.27% (inactive). Take `COc1cccc(N(CC(=O)NC2CCCC2)C(=O)CCCC(=O)Nc2ccccn2)c1`: the largest response in the series, negative = inhibition was 7.32% (inactive). Consider `NS(=O)(=O)c1ccc(CCNC(=O)c2nc(CS(=O)(=O)c3ccc(Cl)cc3)no2)cc1`, for which the largest response in the series, negative = inhibition is 13.4% (inactive). Consider `Cc1ccc2nc(N(CCN(C)C)C(=O)C3=COCCO3)sc2c1`, for which the largest response in the series, negative = inhibition was 5.53% (inactive). Consider `CC(C)(C)NC(=O)C(c1ccc(Cl)cc1)N(CCO)C(=O)c1snc(C(N)=O)c1N` (stereo not given), for which the largest response in the series, negative = inhibition is 3.24% (inactive).

Consider `Cc1sc2nc(SCCO)n(-c3ccccc3)c(=O)c2c1C`, for which the largest response in the series, negative = inhibition was 27.7% (inactive). Consider `COc1ccccc1-c1nnc(SCC(=O)Nc2ccccc2)o1`, for which the largest response in the series, negative = inhibition was 1.67% (inactive). Turning to `CCCCN1C(=O)C(C)=C(C)C1OCCc1ccc(OC)c(OC)c1` (stereo not given), the largest response in the series, negative = inhibition was 14% (inactive).

As for `CCCCC/C=C\C[C@H](O)/C=C/C=C/C=C/[C@@H](O)CCCC(=O)O`, the largest response in the series, negative = inhibition is 6.53% (inactive). Regarding `Cc1cc(C(F)F)nn1CC(=O)NC1CCCCCC1`, the largest response in the series, negative = inhibition is 15.4% (inactive). For `O=C(CSc1nnc(-c2cccs2)n1-c1ccccc1)NCc1ccco1`, the largest response in the series, negative = inhibition was 14.2% (inactive). For the compound `S=c1[nH]nc(-c2cccnc2)n1/N=C/C(Cl)=C\c1ccccc1`, the largest response in the series, negative = inhibition is -12.9% (inactive). Turning to `Cc1ccc(C(=O)NCC(=O)OCC(=O)NC2CCCCCCC2)cc1`, the largest response in the series, negative = inhibition is 15.7% (inactive).

As for `Cc1ccc(C)c(NC(=S)NNC(=S)Nc2ccc(C(C)C)cc2)c1`, the Potency was 4.47 µM (active). Take `COc1ccc(NC(=O)CN2C(=O)COc3ccc(S(=O)(=O)N4CCOCC4)cc32)c(OC)c1`: the largest response in the series, negative = inhibition was 15.2% (inactive). Still for that read-out and setting: the value for `Cc1ccc(S(=O)(=O)N(Cc2ccccc2)c2ccccn2)cc1[N+](=O)[O-]` was 11.4% (inactive); that for `CC(=O)OCC1OC(C#CCCCc2ccccc2)C=CC1OC(C)=O` (stereo not given) was 17.9% (inactive). For the compound `CCOC(=O)C1(CCOc2ccccc2)CCN(Cc2ccc(C#CCCO)cc2)CC1`, the largest response in the series, negative = inhibition is 10.5% (inactive).

Regarding `Cc1ccc(CS(=O)Cc2ccc(C(=O)N3CCOCC3)o2)cc1` (stereo not given), the largest response in the series, negative = inhibition is 9.75% (inactive).

As to `O=C(NCC(=O)N1CCN(c2ccccc2O)CC1)c1ccc2ccccc2c1`, the largest response in the series, negative = inhibition was 2.02% (inactive). Same read-out and setting: for `COc1ccc(/C=C2\SC(=S)N(CCC(=O)Nc3cccc(C(=O)O)c3)C2=O)cc1OC` the value was -8.44% (inactive); for `O=C(N/N=C/c1ccoc1)c1ccc(Cl)cc1Cl`, 5.37% (inactive). Regarding `Cc1ccc(CN2CCN(Cc3cn(C)nc3-c3ccccc3)CC2CCO)o1` (stereo not given), the largest response in the series, negative = inhibition is 8.78% (inactive). As to `C/C(=N\Nc1ncc(Cl)cc1Cl)c1ccc(S(=O)(=O)NCc2ccco2)cc1`, the largest response in the series, negative = inhibition is -16.4% (inactive). Turning to `O=C(CSc1nnc(-c2cccs2)n1Cc1ccco1)c1ccc2c(c1)OCO2`, the Potency is 56.2 µM (active). With `COCCn1nnnc1C(c1cc2ccc(OC)cc2[nH]c1=O)N1CCc2ccccc2C1` (stereo not given), the Potency is 12.6 µM (active).

`Cc1cccc(C(=O)NCC(=O)OCC(=O)N2CC3(C)CC2CC(C)(C)C3)c1` (stereo not given): the largest response in the series, negative = inhibition was -0.692% (inactive). Still for that read-out and setting: the value for `FC(F)(F)c1cccc(Nc2ncnc3ccccc23)c1` was 5.92% (inactive). Turning to `CC(C)NC(=O)C(=O)N/N=C/c1ccco1`, the largest response in the series, negative = inhibition was 13% (inactive). On to `O=S(=O)(Nc1ccc2cn[nH]c2c1)c1ccccc1`, for which the largest response in the series, negative = inhibition was 14.6% (inactive). The same measure, in the same setting: for `Cc1nc(COc2cc3oc(=O)cc(C)c3cc2Cl)cs1` the value was -11.1% (inactive); for `CCO/C=C1\C(=O)N(c2ccc(OCC)cc2)C(=O)c2ccccc21`, 3.31% (inactive). For `CCC(CC)c1nnc(NC(=O)/C=C/c2ccco2)s1`, the Potency is 56.2 µM (active). Take `Cc1nc(C)c(-c2csc(NCCc3ccccc3)n2)s1`: the Potency was 50.1 µM (active).

As for `Cc1ccc2nc(Nc3ncc4c(n3)CC(C)(C)CC4=O)nc(C)c2c1`, the largest response in the series, negative = inhibition is 4.59% (inactive). Same read-out and setting: the value for `C/C(=N\NC(=O)c1cc(-c2ccc(O)cc2)nc2ccccc12)c1cccnc1` was 0.726% (inactive); that for `COc1ccc([N+](=O)[O-])cc1NCC(=O)c1ccc(C)cc1` was -11.6% (inactive). Turning to `Cc1csc(-c2nc3ccccc3n2C)n1`, the largest response in the series, negative = inhibition is -0.542% (inactive). With `CC(C)(C)NC(=O)COc1ccc(CNc2ccc3[nH]c(=O)[nH]c3c2)cc1`, the Potency is 56.2 µM (active).

On to `O=C(Nc1nnc(S(=O)(=O)N2CCOCC2)s1)c1cccc(Br)c1`, for which the largest response in the series, negative = inhibition was 19.1% (inactive). With `CC1=C(C(=O)OC2CCCCC2)C(c2ccccc2F)NC(=O)N1` (stereo not given), the largest response in the series, negative = inhibition is 7.52% (inactive).

Regarding `Cc1n[nH]c(C)c1S(=O)(=O)N1CCCC(C(=O)Nc2ccc(Br)cc2)C1` (stereo not given), the largest response in the series, negative = inhibition is 15.6% (inactive). As to `O=C(c1cccnc1)N(c1cc2sc(=O)oc2c2ccccc12)S(=O)(=O)c1ccccc1`, the Potency was 3.98 µM (active). For the compound `O=C(Cn1cc(/C=N/NC(=O)c2cccc(C(F)(F)F)c2)c2ccccc21)Nc1ccc(F)cc1`, the Potency is 20 µM (active). Regarding `COC(=O)c1cccc(N(CC(=O)NCC2CCCO2)C(=O)CCC(=O)Nc2cc(C)on2)c1` (stereo not given), the largest response in the series, negative = inhibition was -5.12% (inactive).

On to `CN1CCN(C(=O)c2ccccc2NC(=O)COc2ccccc2Cl)CC1`, for which the largest response in the series, negative = inhibition is 18.2% (inactive).

Turning to `CC(NCCc1ccc(S(N)(=O)=O)cc1)C(=O)NCc1ccccc1` (stereo not given), the largest response in the series, negative = inhibition is 4.54% (inactive). Consider `COc1cc(C2NC(=O)NC(c3ccccc3)=C2C(C)=O)c(Br)cc1OCC(N)=O` (stereo not given), for which the largest response in the series, negative = inhibition is 18.5% (inactive).

For the compound `CN(C(=O)COC(=O)c1cc(-c2ccco2)nc2ccccc12)C1CCS(=O)(=O)C1` (stereo not given), the Potency is 28.2 µM (active).

With `CCOc1cc(-c2cc(-c3ccc(NC(C)=O)cc3)nc(N)c2C#N)ccc1O`, the largest response in the series, negative = inhibition is 10.7% (inactive).

With `O=C(CN1C(=O)COc2ccccc21)Nc1ccc(F)cc1`, the Potency was 50.1 µM (active).

With `COc1cccc(C(=O)Nc2nnc(S(=O)(=O)N3CCCCC3)s2)c1`, the largest response in the series, negative = inhibition is 6.22% (inactive). Consider `CCCCn1c(=S)[nH]c2ccccc2c1=O`, for which the largest response in the series, negative = inhibition is 8.99% (inactive).

Take `CC1CC(C)CN(CCCNC(=O)Cn2ncc3c([nH]c4ccccc43)c2=O)C1` (stereo not given): the largest response in the series, negative = inhibition was 5.5% (inactive). Same read-out and setting: the value for `CCOC(=O)c1c(NC(=O)/C=C/c2ccco2)sc(C)c1C` was -8.04% (inactive). Consider `COc1ccc(C(=O)NC2CCN(C(=O)Nc3ccc(F)cc3)CC2)cc1`, for which the largest response in the series, negative = inhibition was -6.23% (inactive). Still for that read-out and setting: the value for `Nc1nc2nc(Cl)[nH]c2c(=O)[nH]1` was -9.02% (inactive); that for `O=C(NCCc1ccccc1)c1ccc2c(c1)N(Cc1ccccc1)CCS2` was 5.03% (inactive). Same read-out and setting: the value for `NS(=O)(=O)c1ccc(CNC(=O)c2cccc(Oc3ccccc3)c2)cc1` was 5.75% (inactive). Take `Cc1cccc(NC(=O)/C(=C\c2ccco2)NC(=O)c2ccccc2)c1`: the Potency was 50.1 µM (active). Turning to `COc1ccc(CNc2nc3c(c(=O)[nH]c(=O)n3C)n2Cc2ccccc2)cc1`, the largest response in the series, negative = inhibition was 11.4% (inactive). Regarding `Cc1ccccc1NC(=O)CSc1nc2ccc(Nc3nc(N4CCOCC4)nc(N4CCOCC4)n3)cc2s1`, the largest response in the series, negative = inhibition is -16.9% (inactive). With `CCN(CC)S(=O)(=O)c1ccc(C(=O)N2CCN(C3=NS(=O)(=O)c4ccccc43)CC2)cc1`, the largest response in the series, negative = inhibition was 14.9% (inactive).

In the case of `O=C(CN1C(=O)c2ccccc2S1(=O)=O)NC1CCCCC1`, the largest response in the series, negative = inhibition was 15.6% (inactive). In the case of `Cc1ccc(-c2cc(C(=O)N/N=C/C=C/c3ccco3)c3ccccc3n2)cc1C`, the Potency is 28.2 µM (active).

The record behind these values is PubChem BioAssay AID1490 (National Center for Advancing Translational Sciences (NCATS), 2009).
